Experimental data as given in PubChem BioAssay.
Where a name gives a salt, the structure may show the parent alone. Unmarked numbers belong to inactive results. The source made the active and inactive calls.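 Rule for the calls: active = at least 20% inhibition of 6-phosphogluconate dehydrogenase activity; inactive = the rest.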 Where a SMILES comes first, the peptide text is derived from it. Bridges are numbered along the chain shown (N, C = ends). [ ]: non-standard residue; d: D form. The star is where a group is joined. ξ: configuration not given here. ξDab(CH2SO3H) = NC(CCNCS(=O)(=O)O)C(=O)O; Octanoyl(6-Me) = CCC(C)CCCCC(=O)*; Dab = NCC[CH](N)C(=O)O; Tfa = O=C(C(F)(F)F)*; NHCH2CH2OH = OCCN*; For = O=C*

Target: 6-phosphogluconate dehydrogenase, decarboxylating (Homo sapiens) (UniProt P52209)
Sequence (P52209 whole entry, looked up): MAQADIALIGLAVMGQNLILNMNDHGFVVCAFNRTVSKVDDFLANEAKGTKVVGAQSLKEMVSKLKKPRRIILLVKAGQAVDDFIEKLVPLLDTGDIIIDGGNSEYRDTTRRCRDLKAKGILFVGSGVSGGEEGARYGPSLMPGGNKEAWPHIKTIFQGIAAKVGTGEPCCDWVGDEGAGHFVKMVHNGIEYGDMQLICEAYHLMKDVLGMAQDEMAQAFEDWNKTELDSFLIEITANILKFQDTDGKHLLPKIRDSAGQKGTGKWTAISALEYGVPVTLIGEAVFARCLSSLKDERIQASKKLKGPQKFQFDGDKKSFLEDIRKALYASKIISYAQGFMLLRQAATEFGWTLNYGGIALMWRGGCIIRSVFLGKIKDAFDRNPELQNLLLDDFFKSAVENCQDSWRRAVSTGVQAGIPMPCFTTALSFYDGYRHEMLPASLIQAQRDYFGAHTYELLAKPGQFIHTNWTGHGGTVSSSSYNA
Assay: inhibition of human phosphogluconate dehydrogenase – biochemical, recombinant enzyme, NADPH absorbance, primary screen (AID 1159550)
Conditions: recombinant 6PGD, NADPH absorbance 341 nm; at 10 µM; stronger effect = higher value

SMILES	inhibition
CC(CCC(=O)O)C1CCC2C3CCC4CCCCC4(C)C3CCC12C (stereo not given)	14%
C=C[C@@H]1CN2CC[C@@H]1C[C@@H]2[C@@H](O)c1ccnc2ccc(OC)cc12	8.78%
CC(=O)Oc1ccc2c(c1)CC[C@@H]1[C@@H]2CC[C@]2(C)C(=O)CC[C@@H]12	-18%
C[C@H](N)CO	-0.518%
C=C1C(C)(C)[C@@]2(Cl)C(Cl)[C@]1(Cl)C(Cl)(Cl)C2(Cl)Cl (stereo not given in full)	6.23%
C[C@H](CCC(=O)O)[C@H]1CC[C@H]2[C@@H]3C=C[C@@H]4C[C@H](O)CC[C@]4(C)[C@H]3CC[C@]12C	3.87%
COc1cc(O)cc(/C=C/c2ccccc2)c1	10.9%
COc1c(C(=O)O)ccc2c1CCC(C)(C)O2	17.1%
CC(C)CCC[C@@H](C)[C@H]1CC[C@H]2[C@@H]3CC[C@H]4CCCC[C@]4(C)[C@H]3CC[C@]12C	11.6%
CC(=O)OC1CCC2(C)C3=C(CC[C@H]2C1(C)C)[C@@]1(C)CC[C@@H]([C@@H](C)CCC=C(C)C)[C@]1(C)CC3 (stereo not given in full)	-9.29%
CCOC(=O)C1(O)Oc2cc(OC)cc(OC)c2C(=O)C1c1ccccc1 (stereo not given)	-4.01%
CC[C@@H](CC[C@@H](C)[C@H]1CC[C@H]2[C@@H]3CC=C4C[C@@H](O)CC[C@]4(C)[C@H]3CC[C@]12C)C(C)C	10.4%
CC(=O)OC1CC[C@@]2(C)C(CC[C@]3(C)C2CCC2C4CC(C)(C)CCC4(C(=O)O)CC[C@]23C)C1(C)C (stereo not given in full)	5.8%
COc1ccc2c(=O)ccoc2c1	-1.53%
Cc1occc(=O)c1/C=C/O	0.162%
COC(=O)C[C@H]1C(C)(C)C(=O)[C@@H]2CC3=C4CC(=O)O[C@@H](c5ccoc5)[C@]4(C)CC[C@@H]3C1(C)C2=O	-2.15%
CC1OC(OC2C(O)COC(OC3C(C)OC(OC4C(OC(=O)C56CCC(C)(C)CC5C5=CCC7C8(C)CCC(OC9OC(CO)C(O)C(O)C9O)C(C)(C)C8CCC7(C)C5(C)CC6O)OCC(O)C4O)C(O)C3O)C2O)C(O)C(O)C1O (stereo not given)	-33.1%
COC(=O)C[C@H]1C(C)(C)C(=O)[C@@H]2CC3C4=CC(=O)O[C@@H](c5ccoc5)[C@]4(C)CC[C@@H]3[C@@]1(C)C2=O (stereo not given in full)	12.7%
CC1OC(OC2C(Oc3cc(O)c4c(=O)cc(-c5ccc(O)cc5)oc4c3)OC(CO)C(O)C2O)C(O)C(O)C1O (stereo not given)	-11.1%
CC(=O)O[C@H]1CC[C@]2(C)C(C[C@@H](OC(C)=O)[C@]3(C)C4=CC(=O)OC(c5ccoc5)[C@@]4(C)CCC23)C1(C)C (stereo not given in full)	5.97%

SMILES	inhibition
C[C@H](CCC(=O)O)C1CC[C@H]2[C@@H]3CC[C@H]4C[C@H](O)CC[C@]4(C)[C@H]3C[C@H](O)[C@]12C (stereo not given in full)	-1.43%
CC=C(C)C(=O)OC1C(OC(C)=O)[C@]2(CO)C(O)C[C@]3(C)C(=CCC4[C@@]5(C)CCC(OC6OC(C(=O)O)C(OC7OC(CO)C(O)C(O)C7O)C(O)C6OC6OC(CO)C(O)C(O)C6O)[C@](C)(CO)C5CC[C@]43C)C2CC1(C)C (stereo not given in full)	10.9%
CC(=O)O[C@H]1CC[C@]2(C)[C@H]3CC=C4[C@@H]5CC(C)(C)CC[C@]5(C(=O)O)CC[C@@]4(C)[C@]3(C)CC[C@H]2C1(C)C	-0.817%
CC(=O)O[C@@H]1CC2C(C)(C)C(=O)[C@@H]3O[C@@H]3[C@]2(C)C2CC[C@]3(C)C(=CC(=O)O[C@H]3c3ccoc3)[C@@]21C (stereo not given in full)	0.52%
N[C@@H](COCc1ccccc1)C(=O)O	3.6%
CC(=O)c1ccc(O)c(CC=C(C)C)c1	18.5%
CC[C@@H](CC[C@@H](C)[C@H]1CC[C@H]2[C@@H]3CC[C@H]4C[C@@H](O)CC[C@]4(C)[C@H]3CC[C@]12C)C(C)C	-13.2%
COc1ccc2c(c1)[C@@]1(C)CCC(=O)C[C@@H]1CC2	3.57%
Cc1cc(=O)c2c(O)c3c(cc2o1)OCC(C)CC3 (stereo not given)	4.57%
CC(C)[C@H](NC(=O)[C@H](Cc1ccc(O)cc1)NC(=O)[C@@H](NC(=O)C(F)(F)F)C(C)C)C(=O)O (Tfa-Val-Tyr-Val-OH)	-6.07%
CC(C)c1c(O)ccc2c1CCC1[C@@](C)(C(=O)O)CCC[C@]21C (stereo not given in full)	17.5%
N[C@@H](Cc1cnc[nH]1)C(=O)Nc1ccc2ccccc2c1	-4.42%
CS(=O)(=O)CCCCN=C=S	1.33%
NC(=O)NCC(N)C(=O)O (stereo not given)	-2.17%
CC1=C2C(=COC(C)C2C)C(=O)C(C(=O)O)=C1O (stereo not given)	10.6%
COC(=O)C[C@H]1C(C)(C)C(OC(C)=O)[C@]2(O)C=C3C4CC(=O)O[C@@H](c5ccoc5)[C@]4(C)CCC3[C@@]1(C)C2=O (stereo not given in full)	-4.04%
CCC(C)CCCCC(=O)NC(CCNCS(=O)(=O)O)C(=O)NC(C(=O)NC(CCNCS(=O)(=O)O)C(=O)NC1CCNC(=O)C(C(C)O)NC(=O)C(CCNCS(=O)(=O)O)NC(=O)C(CCNCS(=O)(=O)O)NC(=O)C(CC(C)C)NC(=O)C(CC(C)C)NC(=O)C(CCNCS(=O)(=O)O)NC1=O)C(C)O (stereo not given) ({Octanoyl(6-Me)}-[ξDab(CH2SO3H)]T[ξDab(CH2SO3H)][Dab][ξDab(CH2SO3H)]LL[ξDab(CH2SO3H)][ξDab(CH2SO3H)]T; lactam 4-C; configuration not given here)	17.5%
O=c1c(O)cc([C@H]2Oc3cc(O)cc(O)c3C[C@H]2O)cc2c([C@H]3Oc4cc(O)cc(O)c4C[C@H]3O)cc(O)c(O)c12	31.2% (active)
COc1ccc2c(c1)CC[C@@H]1[C@@H]2CC[C@]2(C)[C@@H](O)[C@H](O)C[C@@H]12	5.45%
CC(C)C[C@@H](NC(=O)[C@H](C)NC(=O)CNC(=O)[C@@H](NC=O)C(C)C)C(=O)N[C@@H](C)C(=O)N[C@@H](C(=O)N[C@H](C(=O)N[C@H](C(=O)N[C@@H](Cc1c[nH]c2ccccc12)C(=O)N[C@H](CC(C)C)C(=O)N[C@@H](Cc1c[nH]c2ccccc12)C(=O)N[C@H](CC(C)C)C(=O)N[C@@H](Cc1c[nH]c2ccccc12)C(=O)N[C@H](CC(C)C)C(=O)N[C@@H](Cc1c[nH]c2ccccc12)C(=O)NCCO)C(C)C)C(C)C)C(C)C (For-VGA[dL]A[dV]VVW[dL]W[dL]W[dL]W-NHCH2CH2OH)	10.9%
